# From article PMC7862700, “An all-to-all approach to the identification of sequence-specific readers for epigenetic DNA modifications on cytosine”
# How the values were obtained:
# Test in all cases: DAPPL (digital affinity profiling via proximity ligation, sequencing); 10 mM Tris-HCl pH 7.5, 50 mM NaCl, 1 mM DTT, 4% glycerol, room temperature, 30 min; GST-TFs on glutathione beads, 16-mer random dsDNA library, 0.1% formaldehyde crosslink after washing; high values mean tight binding
# [1] = biological target: T1, FLI1 (Homo sapiens, UniProt Q01543 1-452); settings: protein: recombinant; tags: N-terminal GST; dsDNA, one strand shown
# T1 sequence: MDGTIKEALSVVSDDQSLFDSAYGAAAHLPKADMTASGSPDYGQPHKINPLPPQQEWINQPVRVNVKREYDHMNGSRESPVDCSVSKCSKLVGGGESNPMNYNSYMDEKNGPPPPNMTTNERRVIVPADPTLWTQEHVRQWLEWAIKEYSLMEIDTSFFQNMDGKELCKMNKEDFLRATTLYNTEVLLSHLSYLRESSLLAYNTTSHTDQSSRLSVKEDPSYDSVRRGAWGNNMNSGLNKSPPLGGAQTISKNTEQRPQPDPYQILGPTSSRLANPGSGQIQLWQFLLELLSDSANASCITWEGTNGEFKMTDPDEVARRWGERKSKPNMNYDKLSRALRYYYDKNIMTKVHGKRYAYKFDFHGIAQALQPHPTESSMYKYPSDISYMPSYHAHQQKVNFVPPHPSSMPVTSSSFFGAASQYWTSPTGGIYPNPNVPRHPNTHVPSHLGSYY
# Outline: (§1)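 Binding signal is given per hexamer as its read frequency for a factor divided by its frequency in the tag-only sample. GST-fused human transcription factors were expressed in yeast, captured on glutathione beads, barcoded with DNA and pooled with that sample, then incubated with 200 nmole of a 16-mer random double-stranded DNA library in Tris/NaCl/DTT/glycerol buffer for 30 min at room temperature. The pools were then washed, crosslinked, proximity-ligated, amplified by PCR and sequenced on an Illumina NextSeq500.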
# [2] = biological target: T2, ELK1 (Homo sapiens, UniProt P19419 1-428); settings: protein: recombinant; tags: N-terminal GST; dsDNA, one strand shown
# T2 sequence: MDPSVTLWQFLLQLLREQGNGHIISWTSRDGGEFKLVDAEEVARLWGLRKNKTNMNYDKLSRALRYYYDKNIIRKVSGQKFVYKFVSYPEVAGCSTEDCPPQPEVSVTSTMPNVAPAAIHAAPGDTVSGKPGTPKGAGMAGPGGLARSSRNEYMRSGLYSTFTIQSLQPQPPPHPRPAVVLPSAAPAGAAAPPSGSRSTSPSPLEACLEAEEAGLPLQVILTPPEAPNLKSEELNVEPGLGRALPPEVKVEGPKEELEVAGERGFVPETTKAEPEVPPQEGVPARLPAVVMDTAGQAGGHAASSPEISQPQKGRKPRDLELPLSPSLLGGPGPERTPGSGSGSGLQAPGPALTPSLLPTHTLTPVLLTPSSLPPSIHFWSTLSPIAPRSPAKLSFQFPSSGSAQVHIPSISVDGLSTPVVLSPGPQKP
# Outline: as §1
# [3] = biological target: T3, GABPA (Homo sapiens, UniProt Q06546 1-454); settings: protein: recombinant; tags: N-terminal GST; dsDNA, one strand shown
# T3 sequence: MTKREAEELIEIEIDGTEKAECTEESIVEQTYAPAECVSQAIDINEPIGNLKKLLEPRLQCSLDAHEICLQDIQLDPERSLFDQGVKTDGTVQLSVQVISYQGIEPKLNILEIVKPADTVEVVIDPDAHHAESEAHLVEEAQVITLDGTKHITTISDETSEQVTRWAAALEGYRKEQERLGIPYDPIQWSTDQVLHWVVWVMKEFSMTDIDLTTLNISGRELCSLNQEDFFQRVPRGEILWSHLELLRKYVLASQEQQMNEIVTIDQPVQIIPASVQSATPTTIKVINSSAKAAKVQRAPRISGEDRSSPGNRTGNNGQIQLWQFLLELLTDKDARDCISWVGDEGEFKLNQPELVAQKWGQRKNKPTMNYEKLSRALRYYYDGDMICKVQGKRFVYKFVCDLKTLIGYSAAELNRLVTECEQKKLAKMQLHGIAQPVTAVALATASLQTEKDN
# Outline: as §1
# [4] = biological target: T4, ERG (Homo sapiens, UniProt P11308 1-479); settings: protein: recombinant; tags: N-terminal GST; dsDNA, one strand shown
# T4 sequence: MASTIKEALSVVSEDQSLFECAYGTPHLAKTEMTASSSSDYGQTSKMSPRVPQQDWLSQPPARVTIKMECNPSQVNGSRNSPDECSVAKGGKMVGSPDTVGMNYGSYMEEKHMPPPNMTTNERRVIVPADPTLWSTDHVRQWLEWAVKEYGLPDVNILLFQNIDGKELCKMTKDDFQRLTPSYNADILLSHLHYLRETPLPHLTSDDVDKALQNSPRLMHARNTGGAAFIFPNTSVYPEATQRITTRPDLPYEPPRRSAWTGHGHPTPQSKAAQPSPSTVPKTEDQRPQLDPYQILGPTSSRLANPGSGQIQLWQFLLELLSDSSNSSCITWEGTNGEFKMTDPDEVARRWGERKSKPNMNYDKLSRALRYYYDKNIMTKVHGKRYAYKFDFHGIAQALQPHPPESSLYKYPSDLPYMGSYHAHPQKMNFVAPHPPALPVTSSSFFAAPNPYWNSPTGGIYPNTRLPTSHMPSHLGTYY
# Outline: as §1
# [5] = biological target: ELF1 (Homo sapiens, UniProt P32519 1-619); settings: protein: recombinant; tags: N-terminal GST; dsDNA, one strand shown
# Outline: as §1
# [6] = biological target: T5, EHF (Homo sapiens, UniProt Q9NZC4 1-300); settings: protein: recombinant; tags: N-terminal GST; dsDNA, one strand shown
# T5 sequence: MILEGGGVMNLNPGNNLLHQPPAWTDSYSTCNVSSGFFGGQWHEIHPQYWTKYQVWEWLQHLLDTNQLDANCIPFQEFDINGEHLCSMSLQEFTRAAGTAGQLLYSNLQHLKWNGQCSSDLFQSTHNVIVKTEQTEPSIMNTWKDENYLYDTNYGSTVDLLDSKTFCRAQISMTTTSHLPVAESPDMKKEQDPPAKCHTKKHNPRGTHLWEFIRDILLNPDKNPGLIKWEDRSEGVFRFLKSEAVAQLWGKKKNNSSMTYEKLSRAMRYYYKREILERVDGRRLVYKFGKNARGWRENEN
# Outline: as §1
# [7] = biological target: SPI1 (Homo sapiens, UniProt P17947 1-270); settings: protein: recombinant; tags: N-terminal GST; dsDNA, one strand shown
# Outline: as §1
# [8] = biological target: SPIB (Homo sapiens, UniProt Q01892 1-262); settings: protein: recombinant; tags: N-terminal GST; dsDNA, one strand shown
# Outline: as §1
# [9] = biological target: T6, ELK3 (Homo sapiens, UniProt P41970 1-407); settings: protein: recombinant; tags: N-terminal GST; dsDNA, one strand shown
# T6 sequence: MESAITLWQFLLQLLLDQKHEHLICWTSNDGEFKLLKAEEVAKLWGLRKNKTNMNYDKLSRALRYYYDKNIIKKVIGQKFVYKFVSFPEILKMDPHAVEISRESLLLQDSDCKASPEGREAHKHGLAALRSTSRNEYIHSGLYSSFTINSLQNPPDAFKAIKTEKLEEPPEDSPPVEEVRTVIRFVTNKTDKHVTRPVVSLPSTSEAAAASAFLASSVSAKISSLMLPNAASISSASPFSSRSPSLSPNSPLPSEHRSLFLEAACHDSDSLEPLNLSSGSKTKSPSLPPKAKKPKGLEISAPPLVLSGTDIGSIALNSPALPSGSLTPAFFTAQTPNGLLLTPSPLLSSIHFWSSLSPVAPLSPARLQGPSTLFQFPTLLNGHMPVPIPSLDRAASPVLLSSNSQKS
# Outline: as §1
# [10] = biological target: T7, FEV (Homo sapiens, UniProt Q99581 1-238); settings: protein: recombinant; tags: N-terminal GST; dsDNA, one strand shown
# T7 sequence: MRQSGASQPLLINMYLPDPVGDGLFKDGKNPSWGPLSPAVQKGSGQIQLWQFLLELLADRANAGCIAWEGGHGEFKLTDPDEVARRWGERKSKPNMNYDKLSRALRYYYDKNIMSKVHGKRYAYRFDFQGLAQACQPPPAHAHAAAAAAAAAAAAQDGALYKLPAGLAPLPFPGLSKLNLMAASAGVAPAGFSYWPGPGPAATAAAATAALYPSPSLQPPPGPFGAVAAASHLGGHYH
# Outline: as §1
# [11] = biological target: ETV5 (Homo sapiens, UniProt P41161 1-510); settings: protein: recombinant; tags: N-terminal GST; dsDNA, one strand shown
# Outline: as §1
# [12] = biological target: HSF1 (Homo sapiens, UniProt Q00613 1-529); settings: protein: recombinant; tags: N-terminal GST; chain copies: 3; dsDNA, one strand shown
# Outline: as §1
# [13] = biological target: T8, SPIC (Homo sapiens, UniProt Q8N5J4 1-248); settings: protein: recombinant; tags: N-terminal GST; dsDNA, one strand shown
# T8 sequence: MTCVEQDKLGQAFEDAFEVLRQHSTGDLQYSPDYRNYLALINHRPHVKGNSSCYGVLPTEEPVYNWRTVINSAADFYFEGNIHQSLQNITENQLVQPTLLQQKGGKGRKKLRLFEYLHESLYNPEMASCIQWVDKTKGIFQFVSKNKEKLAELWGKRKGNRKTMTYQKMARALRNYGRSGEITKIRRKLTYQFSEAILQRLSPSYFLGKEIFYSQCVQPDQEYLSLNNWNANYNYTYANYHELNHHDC
# Outline: as §1
# [14] = biological target: ELF4 (Homo sapiens, UniProt Q99607 1-663); settings: protein: recombinant; tags: N-terminal GST; dsDNA, one strand shown
# Outline: as §1
# [15] = biological target: T9, ELK4 (Homo sapiens, UniProt P28324-2 1-405); settings: protein: recombinant; tags: N-terminal GST; dsDNA, one strand shown
# T9 sequence: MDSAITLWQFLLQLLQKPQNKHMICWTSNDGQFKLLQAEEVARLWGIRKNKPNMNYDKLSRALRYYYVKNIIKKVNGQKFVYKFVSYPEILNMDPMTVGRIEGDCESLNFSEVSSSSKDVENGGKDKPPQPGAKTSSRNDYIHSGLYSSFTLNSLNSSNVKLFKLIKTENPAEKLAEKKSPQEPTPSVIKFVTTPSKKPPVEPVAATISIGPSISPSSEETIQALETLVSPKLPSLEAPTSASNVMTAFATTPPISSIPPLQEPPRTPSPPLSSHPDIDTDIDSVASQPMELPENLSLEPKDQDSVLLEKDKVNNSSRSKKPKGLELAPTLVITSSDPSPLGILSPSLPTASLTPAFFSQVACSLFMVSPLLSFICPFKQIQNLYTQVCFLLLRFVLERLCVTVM
# Outline: as §1
# [16] = biological target: T10, ETV2 (Homo sapiens, UniProt O00321 1-342); settings: protein: recombinant; tags: N-terminal GST; dsDNA, one strand shown
# T10 sequence: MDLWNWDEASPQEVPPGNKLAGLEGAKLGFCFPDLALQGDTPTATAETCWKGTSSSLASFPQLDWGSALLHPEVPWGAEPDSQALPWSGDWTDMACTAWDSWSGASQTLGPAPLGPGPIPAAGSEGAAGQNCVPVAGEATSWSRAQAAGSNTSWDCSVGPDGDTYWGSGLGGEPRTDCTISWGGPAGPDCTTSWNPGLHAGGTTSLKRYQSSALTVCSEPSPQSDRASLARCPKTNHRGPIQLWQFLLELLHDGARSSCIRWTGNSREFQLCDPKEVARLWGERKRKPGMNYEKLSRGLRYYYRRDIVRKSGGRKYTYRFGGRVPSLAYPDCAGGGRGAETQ
# Outline: as §1
# [17] = biological target: T11, ELF3 (Homo sapiens, UniProt P78545 1-371); settings: protein: recombinant; tags: N-terminal GST; dsDNA, one strand shown
# T11 sequence: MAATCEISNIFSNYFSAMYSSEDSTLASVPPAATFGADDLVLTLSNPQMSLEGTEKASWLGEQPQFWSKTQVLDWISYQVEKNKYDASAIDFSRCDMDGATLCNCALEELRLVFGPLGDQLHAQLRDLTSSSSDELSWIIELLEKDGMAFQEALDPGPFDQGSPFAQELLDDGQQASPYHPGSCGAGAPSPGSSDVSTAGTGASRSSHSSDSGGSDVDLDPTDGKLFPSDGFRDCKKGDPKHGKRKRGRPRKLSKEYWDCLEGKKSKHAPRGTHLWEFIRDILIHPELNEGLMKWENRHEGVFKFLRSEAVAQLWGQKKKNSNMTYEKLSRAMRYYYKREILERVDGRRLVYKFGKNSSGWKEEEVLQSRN
# Outline: as §1
# [18] = biological target: CRX (Homo sapiens, UniProt O43186 1-299); settings: protein: recombinant; tags: N-terminal GST; dsDNA, one strand shown
# Outline: as §1
# [19] = biological target: ETV1 (Homo sapiens, UniProt P50549 1-477); settings: protein: recombinant; tags: N-terminal GST; dsDNA, one strand shown
# Outline: as §1
# Sequence of CRX (O43186 whole entry): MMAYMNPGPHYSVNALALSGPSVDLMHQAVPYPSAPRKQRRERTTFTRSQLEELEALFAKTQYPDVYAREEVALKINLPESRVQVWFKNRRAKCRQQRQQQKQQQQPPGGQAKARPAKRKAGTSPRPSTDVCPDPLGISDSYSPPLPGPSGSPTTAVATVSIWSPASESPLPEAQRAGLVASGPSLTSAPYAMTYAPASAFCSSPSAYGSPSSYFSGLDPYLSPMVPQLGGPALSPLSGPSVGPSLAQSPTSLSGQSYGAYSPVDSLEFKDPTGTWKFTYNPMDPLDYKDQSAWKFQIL
# Sequence of ELF1 (P32519 whole entry): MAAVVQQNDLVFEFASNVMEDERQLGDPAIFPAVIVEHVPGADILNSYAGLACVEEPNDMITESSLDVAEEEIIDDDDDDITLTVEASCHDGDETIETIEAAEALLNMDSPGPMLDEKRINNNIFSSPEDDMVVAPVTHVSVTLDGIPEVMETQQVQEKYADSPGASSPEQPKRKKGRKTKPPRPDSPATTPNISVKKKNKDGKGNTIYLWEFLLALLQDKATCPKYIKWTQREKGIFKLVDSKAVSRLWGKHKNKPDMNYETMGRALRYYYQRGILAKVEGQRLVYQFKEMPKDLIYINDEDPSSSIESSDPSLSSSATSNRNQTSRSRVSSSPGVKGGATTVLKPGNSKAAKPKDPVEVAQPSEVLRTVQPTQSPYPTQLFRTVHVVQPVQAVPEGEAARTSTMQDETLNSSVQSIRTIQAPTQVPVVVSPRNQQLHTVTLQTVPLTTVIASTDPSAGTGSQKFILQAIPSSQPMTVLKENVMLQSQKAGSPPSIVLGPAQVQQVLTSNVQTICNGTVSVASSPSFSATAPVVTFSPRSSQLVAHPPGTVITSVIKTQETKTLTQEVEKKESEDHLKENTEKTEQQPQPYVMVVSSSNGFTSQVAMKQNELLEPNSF
# Sequence of SPIB (Q01892 whole entry): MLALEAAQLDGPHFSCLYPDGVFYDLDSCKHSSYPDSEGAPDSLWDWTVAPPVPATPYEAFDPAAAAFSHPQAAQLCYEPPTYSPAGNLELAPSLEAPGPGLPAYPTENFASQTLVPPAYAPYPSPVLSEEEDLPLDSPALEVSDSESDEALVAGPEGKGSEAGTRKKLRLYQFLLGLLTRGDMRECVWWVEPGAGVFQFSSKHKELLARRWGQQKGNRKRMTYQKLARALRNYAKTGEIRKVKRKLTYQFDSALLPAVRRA
# Sequence of ETV1 (P50549 whole entry): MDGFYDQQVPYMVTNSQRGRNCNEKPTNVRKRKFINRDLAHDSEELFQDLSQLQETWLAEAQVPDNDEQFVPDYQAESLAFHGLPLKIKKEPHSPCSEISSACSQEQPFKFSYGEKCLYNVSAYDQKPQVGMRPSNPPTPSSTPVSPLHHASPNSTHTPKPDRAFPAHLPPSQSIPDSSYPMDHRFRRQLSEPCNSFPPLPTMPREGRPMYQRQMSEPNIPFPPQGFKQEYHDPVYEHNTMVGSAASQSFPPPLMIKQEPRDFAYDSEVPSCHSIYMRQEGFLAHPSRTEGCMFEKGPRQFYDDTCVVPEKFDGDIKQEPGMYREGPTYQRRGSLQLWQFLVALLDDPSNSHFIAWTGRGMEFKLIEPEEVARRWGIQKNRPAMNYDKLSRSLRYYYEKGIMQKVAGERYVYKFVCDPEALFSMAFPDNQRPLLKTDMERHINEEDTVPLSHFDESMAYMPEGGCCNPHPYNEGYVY
# Sequence of ETV5 (P41161 whole entry): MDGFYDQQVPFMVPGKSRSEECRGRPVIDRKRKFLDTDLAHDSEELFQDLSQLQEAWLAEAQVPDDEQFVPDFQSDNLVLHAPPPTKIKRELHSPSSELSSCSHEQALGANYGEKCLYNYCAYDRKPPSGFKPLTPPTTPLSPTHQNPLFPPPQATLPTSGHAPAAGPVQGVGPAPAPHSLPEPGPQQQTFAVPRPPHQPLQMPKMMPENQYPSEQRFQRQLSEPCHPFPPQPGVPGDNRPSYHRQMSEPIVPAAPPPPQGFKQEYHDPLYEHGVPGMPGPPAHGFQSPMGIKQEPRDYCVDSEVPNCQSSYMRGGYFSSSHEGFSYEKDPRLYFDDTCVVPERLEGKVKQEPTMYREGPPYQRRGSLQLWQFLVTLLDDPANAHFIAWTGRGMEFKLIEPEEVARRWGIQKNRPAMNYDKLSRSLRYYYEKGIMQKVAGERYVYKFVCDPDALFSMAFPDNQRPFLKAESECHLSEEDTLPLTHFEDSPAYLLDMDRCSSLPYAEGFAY
# Sequence of ELF4 (Q99607 whole entry): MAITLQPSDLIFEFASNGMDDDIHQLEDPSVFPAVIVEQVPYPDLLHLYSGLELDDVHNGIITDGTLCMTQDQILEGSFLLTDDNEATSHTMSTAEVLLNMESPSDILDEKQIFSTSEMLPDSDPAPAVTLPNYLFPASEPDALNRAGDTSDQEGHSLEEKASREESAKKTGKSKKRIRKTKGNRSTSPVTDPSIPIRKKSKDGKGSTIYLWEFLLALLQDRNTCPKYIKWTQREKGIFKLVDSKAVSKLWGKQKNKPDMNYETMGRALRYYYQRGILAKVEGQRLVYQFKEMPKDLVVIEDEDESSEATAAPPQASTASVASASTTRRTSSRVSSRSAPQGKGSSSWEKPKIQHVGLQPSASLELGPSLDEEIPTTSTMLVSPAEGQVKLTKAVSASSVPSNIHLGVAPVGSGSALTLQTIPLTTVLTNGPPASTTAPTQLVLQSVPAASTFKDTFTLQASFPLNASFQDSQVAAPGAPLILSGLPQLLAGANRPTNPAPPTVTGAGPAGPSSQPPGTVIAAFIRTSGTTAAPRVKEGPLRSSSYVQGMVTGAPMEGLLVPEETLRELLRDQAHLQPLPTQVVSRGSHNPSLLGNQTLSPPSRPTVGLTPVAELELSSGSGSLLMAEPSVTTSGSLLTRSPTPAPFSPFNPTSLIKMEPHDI
# Sequence of HSF1 (Q00613 whole entry): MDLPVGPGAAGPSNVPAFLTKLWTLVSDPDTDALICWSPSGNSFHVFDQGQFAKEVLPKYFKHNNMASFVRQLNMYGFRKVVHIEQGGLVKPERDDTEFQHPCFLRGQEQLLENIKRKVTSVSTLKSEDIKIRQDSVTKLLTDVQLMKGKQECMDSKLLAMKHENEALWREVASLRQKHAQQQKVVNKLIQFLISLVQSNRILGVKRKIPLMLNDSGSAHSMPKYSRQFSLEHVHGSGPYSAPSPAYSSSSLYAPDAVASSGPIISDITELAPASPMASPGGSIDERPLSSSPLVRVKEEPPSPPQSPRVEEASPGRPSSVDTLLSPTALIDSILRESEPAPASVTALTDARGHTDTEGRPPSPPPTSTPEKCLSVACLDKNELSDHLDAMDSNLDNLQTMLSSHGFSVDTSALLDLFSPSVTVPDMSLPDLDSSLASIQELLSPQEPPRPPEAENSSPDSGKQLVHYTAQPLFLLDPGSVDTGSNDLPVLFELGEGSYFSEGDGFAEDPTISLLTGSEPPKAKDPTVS
sequence,measurement,setting,value
TACCTC,binding signal,[1],"1.25 fold enrichment (6-mer frequency, TF over GST control)"
same,binding signal,[2],"1.29 fold enrichment (6-mer frequency, TF over GST control)"
same,binding signal,[3],"1.33 fold enrichment (6-mer frequency, TF over GST control)"
same,binding signal,[4],"1.19 fold enrichment (6-mer frequency, TF over GST control)"
same,binding signal,[5],"1.25 fold enrichment (6-mer frequency, TF over GST control)"
same,binding signal,[6],"1.2 fold enrichment (6-mer frequency, TF over GST control)"
same,binding signal,[7],"1.27 fold enrichment (6-mer frequency, TF over GST control)"
same,binding signal,[8],"1.21 fold enrichment (6-mer frequency, TF over GST control)"
same,binding signal,[9],"1.27 fold enrichment (6-mer frequency, TF over GST control)"
same,binding signal,[10],"1.22 fold enrichment (6-mer frequency, TF over GST control)"
same,binding signal,[11],"1.14 fold enrichment (6-mer frequency, TF over GST control)"
same,binding signal,[12],"1.07 fold enrichment (6-mer frequency, TF over GST control)"
same,binding signal,[13],"1.4 fold enrichment (6-mer frequency, TF over GST control)"
same,binding signal,[14],"1.21 fold enrichment (6-mer frequency, TF over GST control)"
same,binding signal,[15],"1.36 fold enrichment (6-mer frequency, TF over GST control)"
same,binding signal,[16],"1.24 fold enrichment (6-mer frequency, TF over GST control)"
same,binding signal,[17],"1.27 fold enrichment (6-mer frequency, TF over GST control)"
same,binding signal,[18],"1.19 fold enrichment (6-mer frequency, TF over GST control)"
same,binding signal,[19],"1.29 fold enrichment (6-mer frequency, TF over GST control)"
